Reference: PubChem BioAssay (NCI)
This is part of a sample that, as a whole, favours compounds with a hit. Of some 83,000 tested, about 20% had one in any assay.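 48-hour exposure, single concentration, 96-well plates; percent growth endpoint where 0 means no net growth. Active: below 10.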 The source made the active and inactive calls.

Tests used:
Test in all cases: NCI-60 one-dose screen, 48 h (100 = growth as untreated, 0 = no growth, -100 = all killed)
Settings in all cases: 10 µM unless noted
[1] = system: SR leukemia
[2] = system: RPMI-8226 leukemia
[3] = system: OVCAR-8 ovarian
[4] = system: OVCAR-5 ovarian
[5] = system: OVCAR-4 ovarian
[6] = system: SK-OV-3 ovarian
[7] = system: IGROV1 ovarian
[8] = system: OVCAR-3 ovarian
[9] = system: HS 578T breast
[10] = system: T-47D breast
[11] = system: BT-549 breast
[12] = system: MDA-MB-435 melanoma
[13] = system: SW-620 colon
[14] = system: MCF7 breast
[15] = system: HCT-116 colon
[16] = system: HCC-2998 colon
[17] = system: KM12 colon
[18] = system: NCI/ADR-RES ovarian

Measured: growth

CCN(CC)CCC(=O)Nc1ccc(Cn2nnc3c2C(=O)c2nnn(Cc4ccc(NC(=O)CCN(CC)CC)cc4)c2C3=O)cc1
inactive: [9] 14.2%
active: [1] -18.9% | [2] -16.6% | [3] -35.6% | [4] -19.1% | [5] -72.7% | [6] -8.54% | [7] -55.6% | [8] -16.2% | [10] -58% | [11] -94.2% | [12] -80.1% | [13] -9.46% | [14] -60.2% | [15] -87.9% | [16] -47.2% | [17] -6.54%

COc1cc(/C=C2\CN(C(=O)CCN3CCC(=NO)CC3)C/C(=C\c3cc(OC)c(OC)c(OC)c3)C2=O)cc(OC)c1OC
active: [1] 9.11% | [2] -40.1% | [3] 1.55% | [4] -65.4% | [5] -82.4% | [6] -7.89% | [7] -53.4% | [8] -97.6% | [9] 6.39% | [10] 4.37% | [11] -81.4% | [12] -81.9% | [13] -74.5% | [14] -54.3% | [15] -56.7% | [16] -79.8% | [17] -83.9%

CCOC(=O)c1cnc2ccc(OC)cc2c1Nc1cccc(S(=O)(=O)NC)c1
inactive: [1] 95.6% | [2] 51.6% | [3] 100% | [4] 102% | [5] 104% | [6] 113% | [7] 113% | [8] 103% | [9] 52.3% | [18] 90% | [12] 103% | [13] 113% | [14] 80.9% | [15] 96.7% | [16] 101% | [17] 96.1%

O=C(COc1cccc(/C=C2/Oc3ccccc3C2=O)c1)Nc1nccs1
active: [1] -53.8% | [2] -53.2% | [7] -35% | [17] 4.37%
inactive: [3] 61.8% | [4] 86.6% | [5] 87.5% | [6] 266% | [8] 220% | [9] 88.6% | [10] 166% | [11] 87.9% | [12] 103% | [13] 97.2% | [14] 54.4% | [15] 73.9% | [16] 105%

CCc1ccc(C(c2ccc(CC)cc2)C(Cl)(Cl)CCl)cc1
inactive: [1] 103% | [2] 93.6% | [3] 110% | [4] 99.9% | [5] 86.9% | [6] 105% | [7] 76.6% | [8] 86.3% | [9] 65.4% | [18] 91.3% | [11] 116% | [12] 102% | [13] 86.8% | [14] 106% | [15] 76.3% | [16] 90.1% | [17] 103%

COc1ccc(/C=C/C(=O)c2c(O)c(C)c(O)c3c2OC2=CC(O)=C(C(C)=O)C(=O)[C@]23C)cc1
active: [1] -17.6% | [2] -28.9% | [3] -14.9% | [4] 7.96% | [6] -24.9% | [7] -8.12% | [8] -20.5% | [9] -9.2% | [18] -13.5% | [11] -19.9% | [12] -66.9% | [13] 6.73% | [14] -2.88% | [15] -8.41% | [16] -30.2% | [17] -4.07%
inactive: [5] 12.1%

CC/C=C\C[C@H](O)C/C=C1/C(=O)C=C[C@@H]1C/C=C\CCCC(=O)NC(C)C
active: [1] -24.9% | [2] -5.29% | [3] -12.5% | [8] -6.93% | [11] 0.828% | [12] 5.43% | [15] -54.3% | [16] -55.5% | [17] -43.5%
inactive: [4] 41.6% | [5] 35.6% | [6] 21.4% | [7] 14.8% | [9] 46.6% | [18] 15.9% | [13] 11.7% | [14] 14.4%

CCCCCC(=O)Oc1ccc(/C(=C(\C)c2ccccc2)c2ccc(OCCN(CC)CC)cc2)cc1
inactive: [1] 17.7% | [2] 46.5% | [3] 81.9% | [4] 87.6% | [5] 84% | [6] 75.2% | [7] 75.9% | [8] 86.6% | [9] 35.6% | [10] 39% | [11] 72.7% | [12] 70.3% | [13] 70.8% | [14] 29.6% | [15] 50.7% | [16] 88.1% | [17] 62%

Cc1cc(Nc2nc(N3CCNCC3)nc3ccccc23)n[nH]1
inactive: [1] 92.6% | [2] 117% | [3] 115% | [4] 89.6% | [5] 96.2% | [6] 27% | [7] 85.1% | [8] 100% | [9] 65.2% | [10] 93% | [11] 88.6% | [12] 73% | [13] 103% | [14] 87% | [15] 80% | [16] 92.4% | [17] 26.7%

C=C1CCC2C3(C)COC(c4ccccc4Br)OC3CCC2(C)C1C/C=C1/C(=O)OCC1OC(C)=O (stereo not given)
inactive: [6] 52.7% | [16] 55.4%
active: [1] -40.9% | [2] -47% | [3] -36.2% | [4] -38.3% | [5] -62.2% | [7] -9.12% | [8] -88.8% | [9] -30.9% | [18] -3.45% | [11] -74.2% | [12] -38.6% | [13] -73.1% | [15] -91% | [17] -56.7%

OCCNCCNc1c2ccccc2nc2ccccc12
inactive: [1] 43.9% | [2] 90.8% | [3] 46.3% | [4] 114% | [5] 63.9% | [6] 78% | [7] 96.7% | [8] 65.6% | [9] 88.4% | [18] 89.1% | [11] 103% | [12] 89.4% | [13] 59.5% | [14] 23.4% | [15] 37.7% | [16] 52.6% | [17] 55.6%

NS(=O)(=O)N(c1cc(C(F)(F)F)cc(C(F)(F)F)c1)C1CCN(Cc2ccc(F)cc2)CC1
active: [1] -35.1% | [16] -50.4%
inactive: [2] 28.1% | [3] 73.2% | [4] 90.9% | [5] 72.4% | [6] 87.9% | [7] 61.9% | [8] 60% | [9] 84% | [10] 37.2% | [11] 81% | [12] 70.1% | [13] 63.8% | [14] 49.6% | [15] 38% | [17] 40.2%

CC(C)Oc1nc2c(c(=O)n(C)c(=O)n2C)n1C
inactive: [1] 104% | [2] 105% | [3] 103% | [4] 106% | [5] 115% | [6] 102% | [7] 102% | [8] 110% | [9] 116% | [18] 98.1% | [11] 109% | [12] 105% | [13] 102% | [14] 95.2% | [15] 101% | [16] 101% | [17] 105%

COc1ccccc1/C=C(/C(=O)c1ccccc1)c1ccccc1
inactive: [1] 94.7% | [2] 96.9% | [3] 87.7% | [4] 128% | [5] 94.2% | [6] 103% | [7] 96.7% | [8] 102% | [9] 100% | [10] 103% | [11] 92.4% | [12] 107% | [13] 101% | [14] 110% | [15] 83.5% | [16] 107% | [17] 98.1%

O=c1c2cccc3c(Nc4ccccn4)ccc(c32)c2nc3ccccc3n12
inactive: [1] 10.2% | [2] 49% | [3] 75.4% | [4] 83.3% | [5] 69.1% | [6] 89.1% | [7] 56.6% | [8] 70% | [9] 111% | [10] 46.6% | [11] 87.4% | [12] 99.4% | [13] 77.1% | [14] 28.7% | [15] 65% | [16] 68.5% | [17] 74.8%

O=C1Nc2ccccc2/C1=C/C(=N/c1nnc(-c2ccccc2)s1)c1ccccc1
active: [1] -23% | [2] -17.5% | [8] -20.2% | [13] -5.52% | [15] -51.9%
inactive: [3] 36.8% | [4] 78.9% | [5] 59.2% | [6] 87.3% | [7] 19.7% | [9] 106% | [10] 73.7% | [11] 66.4% | [12] 51.6% | [14] 36.9% | [16] 104% | [17] 87.7%
